# About 4,300 (8.3%) of roughly 52,000 compounds were called active. This is one part of a sample in which actives are shown more often than they occur. Values without a mark were called inactive. No stated cut-off is given here; in the data, active means survival mostly below about 52% (no sharp cut-off); inactive means mostly above about 56%.
# Tested on: DeltatarO mutant
# Assay: growth inhibition of S. aureus wild type versus tarO mutant, primary screen, teichoic acid synthesis inhibitors, RN4220, OD600 (AID 463173)
# Settings: OD600, 18 h, active compounds read low, screened at 18.75 µg/mL (by protocol)
row,SMILES,survival
1,CCOc1ccc(-c2cc3c(=O)n(Cc4nc(-c5cccc(OC)c5OC)oc4C)ccn3n2)cc1Cl,187%
2,Cc1ccccc1-c1nnc(CN2CCN(c3cc(Cl)ccc3C)CC2)o1,74%
3,CCCCC(=O)N1CC(=O)Nc2ccc(F)cc2C1c1ccc(F)cc1 (stereo unspecified),60%
4,Cc1ccc(N)cc1N(C)C,78%
5,CC(=O)Nc1ccc(NC(=O)C2CCN(c3c(NC(C)=O)c(C)nn3-c3ccccc3)CC2)cc1,67%
6,Cc1cc(NC(=O)c2ccc3c(c2)N(Cc2cccc(Cl)c2)C(=O)c2ccccc2S3(=O)=O)ccc1Br,90%
7,CCCNC(=O)CSc1nc2ccccc2nc1Cc1ccc(Cl)cc1,74%
8,COc1ccc(C2C=C(c3cccc(OC)c3)Nc3c(C(=O)Nc4ccccc4)cnn32)cc1 (stereo unspecified),52%
9,O=C(Nc1ccc(Cl)cc1)c1cc(S(=O)(=O)NC2CCCCCC2)ccc1F,90%
10,COc1ccc(-c2nc3ccccc3n2Cc2ccccc2)cc1,-1% (active)
11,CCn1c(=O)c2cc(C(=O)NCCCN(C)Cc3ccccc3)sc2c2ccccc21,106%
12,CCN(CC)c1ccc(NC(=O)C(Cc2ccccc2)NS(=O)(=O)c2ccc(Br)s2)c(C)c1 (stereo unspecified),117%
13,CCc1nnc2n1N(C(C)=O)C(c1ccc(C(C)(C)C)cc1)=C(C(C)=O)S2,96%
14,O=C(COC(=O)c1ccco1)Nc1cccc2ccccc12,97%
15,Cc1cc(C)cc(Nc2nc3ccccc3nc2-n2nc(C)cc2C)c1,23% (active)
16,CCCCC(CC)CNC(=O)c1ccc2c(=O)n(Cc3ccc(OC)cc3)c(=O)[nH]c2c1 (stereo unspecified),84%
17,CCc1ccc(CNC(=O)c2ccc(-n3c(C)cc4c3CCC(C)C4)cc2)cc1 (stereo unspecified),123%
18,C=CCNC(=O)C(C)N1CCN(C)CC1 (stereo unspecified),73%
19,COc1ccc(C(=O)NCc2ccc3c(c2)CCN3C(C)=O)cc1OC,83%
20,COc1ccc(CNC(=O)CCc2nnc3n(C)c(=O)c4sccc4n23)cc1,180%
21,Fc1ccccc1N1CCN(Cc2nnc(-c3ccc4c(c3)OCO4)o2)CC1,85%

row,SMILES,survival
1,CN1C(C(=O)Nc2cccc(O)c2)=CC(c2cccs2)=NS1(=O)=O,87%
2,CCN1C(=O)c2ccccc2Sc2ccc(NC(=O)COc3ccc(Cl)cc3)cc21,91%
3,CCOC(=O)CNC(=O)Nc1cc(C(=O)NCc2ccc(C(C)C)cc2)ccc1N1CCCC1,93%
4,COc1ccc(-n2ccn(CC(=O)Nc3ccc(C)cc3C)c(=O)c2=O)cc1,79%
5,CCOC(=O)CC(NC(=O)CCc1c(C)nc2c(-c3ccccc3)c(C)nn2c1C)c1ccc(C)cc1 (stereo unspecified),63%
6,Cc1ccc(NC(=O)c2cc3c(Cl)nc4ccc(C)cc4c3s2)c(Cl)c1,68%
7,Cc1ccc(-n2nnnc2SCC(=O)NCCc2ccccc2)cc1C,42% (active)
8,CCN1CCC(N(Cc2cccc(OC)c2)C(=O)Nc2cccc(C)c2C)CC1,20% (active)
9,COc1ccc(OCCCn2c(=O)oc3ccc(C)cc32)cc1,39%
10,O=C(c1ccc2c(c1)N(Cc1ccccc1F)C(=O)c1ccccc1S2(=O)=O)N1CCC(Cc2ccccc2)CC1,71%
11,Cc1nn(CCC(=O)Nc2cc(F)ccc2F)c(=O)c2nn(-c3ccccc3)c(C)c12,99%
12,Cc1cc(C)cc(NC(=O)N2CCN(c3cc(-c4noc(C)n4)ccc3C)CC2)c1,87%
13,Cc1ccc(-c2nc(CS(=O)(=O)CC(=O)NCc3ccccc3Cl)c(C)o2)cc1,56%
14,O=C(CSc1cn(CC(=O)N2CCCCC2)c2ccccc12)Nc1ccccc1F,70% (active)
15,NS(=O)(=O)c1ccc(Nc2nc3nonc3nc2Nc2ccc(S(N)(=O)=O)cc2)cc1,122%
16,Cc1ccc(-c2nn3c(=O)cc(CN4CCN(C(=O)/C=C/c5ccccc5)CC4)nc3s2)cc1,68%
17,Cc1ccc(CNC(=O)c2cc3ccc4cccnc4c3[nH]2)cc1,32% (active)
18,COc1cccc(-c2nc(S(=O)(=O)c3ccc(C)cc3)c(N3CCCCCC3)o2)c1,55%
19,CCOC(=O)c1cc2c(=O)n3ccccc3nc2n(CC2CCCO2)c1=NC(=O)c1ccccc1C (stereo unspecified),43% (active)
20,CC1CN(C(=O)NCc2ccccc2)c2cc(Cl)ccc2O1 (stereo unspecified),49%
21,CC(=O)c1ccc(NS(=O)(=O)c2ccc3[nH]c4c(c3c2)CCCC4)cc1,83%

row,SMILES,survival
1,Clc1ccc2nc(NCc3ccccc3)c3nncn3c2c1,96%
2,COc1ccc(/C=C(\C#N)c2nc3ccccc3n2C)c(OC)c1,29% (active)
3,Cc1noc(/C=C/c2ccco2)c1S(=O)(=O)N1CCC(C(=O)Nc2ccc(F)c(Cl)c2)CC1,100%
4,Cc1cccc(OCC(=O)N2CCC(c3nc4ccccc4o3)CC2)c1C,81%
5,CC(C)OCCCNC(=O)c1ccc(-n2c(-c3ccccc3)cc3c2CCCC3)cc1,75%
6,COc1ccc2c(Sc3ccccc3)c(C(=O)NCc3cc(Br)ccc3OC)[nH]c2c1,95%
7,COc1ccc(-c2cn3c(n2)sc2cc(C(=O)Nc4cccc(SC)c4)ccc23)cc1,59%
8,CCCN1C(C(=O)c2ccccc2)=C(OC(=O)C(C)(C)C)c2ccccc2S1(=O)=O,53%
9,COc1ccccc1-c1nc(S(=O)(=O)c2ccccc2)c(N2CCC(C)CC2)o1,19% (active)
10,Cc1cccc(-n2nc(C)c(C(=O)N3CCN(c4ccccc4)CC3)c2-n2cccc2)c1,66%
11,CCOC(=O)c1nc(Nc2ccccc2OC)c2ccccc2n1,44% (active)
12,CCc1ccc(NC(=O)Cn2c(=O)n(-c3ccc(Cl)c(Cl)c3)c(=O)c3c(C)c(C)sc32)cc1,97%
13,Cc1ccccc1C(=O)Nc1ccc2nc(SCC(=O)N3CCc4ccccc43)sc2c1,106%
14,COc1ccccc1Oc1nc2c(c(=O)n(C)c(=O)n2C)n1Cc1cccc(Br)c1,40% (active)
15,Cc1oc(-c2cccc(Br)c2)nc1CN1CCC(C(=O)NCCc2ccc(Cl)cc2)CC1,76%
16,O=C(Nc1nc2ccc(Cl)cc2s1)c1cc(=O)c2ccccc2o1,32% (active)
17,Cc1cn(C)c(CC(=O)NCc2ccccc2)c1C(=O)O,85%
18,O=C(Cn1c(=O)oc2cc(S(=O)(=O)NCc3ccccc3)ccc21)Nc1cccc(F)c1,78%
19,O=C(c1ccco1)c1cn(CCOc2ccc(Cl)cc2)c2ccccc12,78%

# — PubChem BioAssay AID463173 (ICCB-Longwood Screening Facility, Harvard Medical School, 2010)
